PABP FP inh – blocks human PABP binding to poly(A) RNA; fluorescence polarization; actives 1% (n = 290,000); calls only at 35 µM; AID 2014;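 further: calls also rest on retests at 20 µM and on dose response follow-up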
Target sequence (P11940 whole entry, looked up): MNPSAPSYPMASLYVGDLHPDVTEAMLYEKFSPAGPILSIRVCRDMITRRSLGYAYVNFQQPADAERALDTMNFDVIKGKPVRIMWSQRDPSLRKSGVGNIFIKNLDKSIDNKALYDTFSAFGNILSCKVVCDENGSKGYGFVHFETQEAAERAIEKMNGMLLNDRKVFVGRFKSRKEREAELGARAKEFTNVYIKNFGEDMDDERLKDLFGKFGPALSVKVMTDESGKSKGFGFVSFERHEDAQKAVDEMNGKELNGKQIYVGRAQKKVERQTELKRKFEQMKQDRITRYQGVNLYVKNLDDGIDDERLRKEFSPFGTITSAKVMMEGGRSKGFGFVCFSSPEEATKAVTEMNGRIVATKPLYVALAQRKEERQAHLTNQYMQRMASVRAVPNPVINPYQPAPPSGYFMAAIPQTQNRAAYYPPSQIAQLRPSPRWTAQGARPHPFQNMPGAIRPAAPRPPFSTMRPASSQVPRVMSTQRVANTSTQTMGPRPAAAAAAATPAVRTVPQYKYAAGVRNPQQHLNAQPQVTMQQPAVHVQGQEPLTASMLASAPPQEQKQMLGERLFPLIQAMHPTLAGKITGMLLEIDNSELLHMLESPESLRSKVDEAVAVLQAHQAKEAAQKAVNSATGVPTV
MLLE-PAM2 inh – blocks PAM2 peptide binding to the PABP1 MLLE domain; P11940; GST-MLLE / FITC-PAM2 fluorescence polarization; inhibition, % at 20 µM; actives 0.36% (n = 360,000); AID 588489; in the data active means inhibition above about 35%, passing the limit was not always enough
EBV gp42 block – blocks Epstein-Barr virus glycoprotein 42 binding; actives 0.42% (n = 220,000); Q1HVG2; Fluorescence polarization binding assay, mP read-out; inhibition, % (tested at 21.74 µM); in the data active means inhibition above about 50%
eIF4H FP inh – inhibitors of RNA binding by human eIF4H | actives 0.94% (n = 290,000) | inhibition, % at 35 µM | eIF4H fluorescence polarization binding assay;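 further: calls also rest on retests at 20 µM and on dose response follow-up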
MEX-5 binding – C. elegans MEX-5 TCR-2 RNA binding activity. Q9XUB2. MEX-5/FITC-TCR2 RNA binding, fluorescence polarization; active compounds read low. activity score (negative = inhibition of binding), % at 10 µM. actives 0.38% (n = 300,000). AID 1832;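 active means inhibition past about -25% in most replicates, and total fluorescence under double the plate's negative control median, limit read from the data; inconclusive means replicates evenly split on the limit, or fluorescence at least double controls; inactive means too little inhibition in most replicates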
Of the large screens only hits and unclear results are named; the others gave an inactive call. Rows were chosen to be rich in hits. Some 1.8% of all compounds tested hit in one or more screens of this group. Unless noted, how the calls were made is not given here.

Cc1cc(C)c2c(N)c(C(=O)NC3CCCC3)sc2n1	PABP FP inh active, eIF4H FP inh active
O=C1NC(=S)S/C1=C/c1ccc(N2CCOCC2)o1	PABP FP inh active, eIF4H FP inh 86.6, MEX-5 binding inconclusive
O=C(O)c1ccc(-n2cccc2/C=N\NC(=O)c2cc3cc(Br)ccc3o2)cc1	PABP FP inh active, eIF4H FP inh 86
Cc1ccc2[nH]c(O)c(N=NC(=O)c3ccc(NS(=O)(=O)c4cccs4)cc3)c2c1	EBV gp42 block 58
NNc1nc2sc3c(c2c(=O)[nH]1)CCc1ccccc1-3	PABP FP inh active, eIF4H FP inh 101.0
O=C(COc1ccccc1)Nc1nnc(S(=O)(=O)N2CCCCCC2)s1	none (no result: EBV gp42 block)
O=c1[nH]c2cc3c(cc2cc1CN(Cc1cccs1)Cc1nnnn1Cc1ccco1)OCCO3	PABP FP inh active, eIF4H FP inh 38
CCOc1ccc(/C=N/NC(=O)c2cc(-c3ccco3)nc3ccccc23)cc1	none
Cc1ccc(C)c(C(O)c2ncc(-c3cccc(C(F)(F)F)c3)[nH]2)c1 (stereo not drawn)	none (no result: PABP FP inh, EBV gp42 block, eIF4H FP inh, MEX-5 binding)
NC(=O)CC1NC(=O)c2cc([N+](=O)[O-])cc(I)c2OCCC(C(N)=O)NC(=O)[C@@H]2CCCN2C1=O (stereo partly drawn)	eIF4H FP inh active (no result: MLLE-PAM2 inh, MEX-5 binding)
COc1cccc(C(NC(C)=O)c2nc(-c3csc4ccccc34)cs2)c1 (stereo not drawn)	none (no result: PABP FP inh, EBV gp42 block, eIF4H FP inh, MEX-5 binding)
CC(=O)c1ccc(NC(=O)CSc2nnc(-c3ccco3)c(-c3ccco3)n2)cc1	none
Cc1ccccc1SCC(=O)Nc1ccc(N2CCOCC2)cc1	none
CSc1nc(SCCO)c2sc3nc(-c4ccco4)c4c(c3c2n1)CC(C)(C)OC4	PABP FP inh active
COc1cccc(NC(=O)N(C)C[C@@H]2OCc3cnnn3CCCC(=O)N([C@H](C)CO)C[C@@H]2C)c1	none (no result: PABP FP inh, EBV gp42 block, eIF4H FP inh, MEX-5 binding)
CCc1c(O)nc(SCC(=O)N2CCc3cc(OC)c(OC)cc3[C@@H]2C)[nH]c1=O	MLLE-PAM2 inh 43 (no result: EBV gp42 block)
COc1ccc(CN2C(=O)C(CC(=O)NCC3CCCCC3)CC(C(=O)N3CCOCC3)=C2C)cc1 (stereo not drawn)	none (no result: PABP FP inh, EBV gp42 block, eIF4H FP inh, MEX-5 binding)
Cc1nnc(N2C(=O)C(O)=C(C(=O)c3ccco3)C2c2ccc(F)cc2)s1 (stereo not drawn)	EBV gp42 block 76, eIF4H FP inh inconclusive, MEX-5 binding -27
Cc1cc(C)nc(N/N=C/C2=C(N3CCOCC3)C(=C\c3ccc(Cl)cc3)/CC2)n1	none
O=C(O)c1ccc2c(c1)CCC2	PABP FP inh active, eIF4H FP inh 3.3
Cc1c(N)cc(N)cc1C(=O)O	PABP FP inh active, eIF4H FP inh 83, MEX-5 binding -49
Cc1ccc(NC(=O)CSC2=NCCN2)cc1	MLLE-PAM2 inh 39
COc1ccc(OC)c(C2Nc3c(Cl)ccc(C(=O)O)c3C3C=CCC32)c1 (stereo not drawn)	eIF4H FP inh 71
C=C(C)C(=O)Nc1cccc(C2=NOC3(C2)C[C@@H](C(N)=O)N(C(=O)C(=C)C)C3)c1 (stereo partly drawn)	PABP FP inh active, eIF4H FP inh 93
O=C(C[n+]1cccc2ccccc21)c1ccc(Br)cc1	none (no result: EBV gp42 block)
CCOc1cc(C2C(C#N)=C(N)OC3=C2C(=O)CC(C)(C)C3)cc([N+](=O)[O-])c1O (stereo not drawn)	none
c1ccc(Nc2nc3ccccc3n3nnnc23)cc1	PABP FP inh inconclusive, eIF4H FP inh inconclusive
O=C1NN(c2ccc(Cl)c(Cl)c2)C(=O)/C1=C/c1ccc(-c2ccccc2C(=O)O)o1	PABP FP inh active, eIF4H FP inh 40 (no result: EBV gp42 block)
CC1Cc2ccccc2N1C(=O)CCS(=O)(=O)c1ccc2c(c1)NC(=O)CS2 (stereo not drawn)	PABP FP inh active (no result: EBV gp42 block)
Cc1occc1C(=O)N/N=C/C1=C(N2CCOCC2)C(=C\c2ccc(Cl)cc2Cl)/CC1	MEX-5 binding -54
O=C(c1cc(Cl)cc(Cl)c1)N1CCC2CC1c1cc(N3CCCCC3)ccc12 (stereo not drawn)	none (no result: PABP FP inh, EBV gp42 block, eIF4H FP inh, MEX-5 binding)
CC(Sc1ccc2c(c1)OCCO2)C(=O)Nc1ncc(Cl)cc1Cl (stereo not drawn)	MLLE-PAM2 inh 43
CCN1/C(=C/c2cc[n+](CCCS(=O)(=O)[O-])c3ccccc23)Sc2ccccc21	eIF4H FP inh 97.0
Cc1cc(O)c(C=Nc2ccc(Cl)cn2)c(=O)o1	PABP FP inh active, eIF4H FP inh 59
COc1ccc(C(=O)CCN2CCCC(C)C2)cc1 (stereo not drawn)	MLLE-PAM2 inh 41 (no result: EBV gp42 block)
Cc1ccc(N2NC(=O)/C(=C/c3ccc(-c4ccc(Cl)c(C(=O)O)c4)o3)C2=O)cc1C	none
NS(=O)(=O)c1ccc(NC(=O)C2(c3ccccc3)CCCC2)cc1	PABP FP inh active, eIF4H FP inh inconclusive
COC(=O)c1c(C)c2c(C)cc3ccccn3c-2c1C(=O)OC	PABP FP inh inconclusive, eIF4H FP inh inconclusive
c1ccc2c(c1)CCCN2Cc1nnc2n1CCCCC2	PABP FP inh active, eIF4H FP inh 60.6
CCC(=O)Nc1nc2n(n1)C(c1ccc(OC)cc1)C=C(c1ccccc1)N2 (stereo not drawn)	EBV gp42 block 60.1 (no result: MLLE-PAM2 inh)
O=C(CSc1nnc(CNC(=O)c2ccccc2F)o1)Nc1ccc2c(c1)OCCO2	MLLE-PAM2 inh 47
COC(=O)c1c(NC(=O)CCCC(=O)O)sc(C)c1C	none
O=c1nc(Nc2ccccc2)oc2ccccc12	none
N#Cc1c(NC(=O)CN2CCCCC2)sc2c1CCC2	eIF4H FP inh 45
CCN(CC)C(=O)C1=C(C)N(Cc2ccc(F)cc2)C(=O)C(CC(=O)NCCCN(C)C)C1 (stereo not drawn)	none (no result: PABP FP inh, EBV gp42 block, eIF4H FP inh, MEX-5 binding)
CSc1ccccc1NC(=O)CN(C)CC(=O)Nc1ccccc1N1CCOCC1	eIF4H FP inh active
O=C(NC(=S)Nc1ccc(-c2ccccc2)cc1)c1ccccc1	none (no result: PABP FP inh, EBV gp42 block, eIF4H FP inh, MEX-5 binding)
COc1cc(OC)nc(Nc2nc(CN)cs2)n1	none (no result: PABP FP inh, EBV gp42 block, eIF4H FP inh, MEX-5 binding)
Cc1c(O)cc2c(c1O)C(=O)CC(c1ccc(O)cc1)O2 (stereo not drawn)	PABP FP inh active, eIF4H FP inh 95
CN(C)C(=O)c1cccc(COc2ccc(N3C(N)=NC(N)=NC3(C)C)cc2Cl)c1	none (no result: PABP FP inh, EBV gp42 block, eIF4H FP inh, MEX-5 binding)
COc1ccc(NC(=O)C2(C)CCCN(C(C)C)C2)cc1F (stereo not drawn)	none (no result: PABP FP inh, EBV gp42 block, eIF4H FP inh, MEX-5 binding)
O=c1c2c3c(sc2n(CCN2CCCC2)c(=O)n1Cc1ccco1)CCCCC3	none
CCCNS(=O)(=O)c1ccc(CCC(=O)NCc2ccc3c(c2)OCO3)cc1	MEX-5 binding -36
COc1ccccc1C1C=C(c2ccc(Cl)cc2)Nc2nc(NS(C)(=O)=O)nn21 (stereo not drawn)	none (no result: MLLE-PAM2 inh)
C[C@H](O)[C@@H]1C(=O)N2CCc3c([nH]c4ccccc34)[C@@H]2C[C@@H]1N(C)C(=O)c1cc(Cl)cc(Cl)c1	none (no result: PABP FP inh, EBV gp42 block, eIF4H FP inh, MEX-5 binding)
CN(C(=O)c1cccc(NC(=O)Cc2ccc(NC(=O)C3CCN(C(=O)C4CCCC4)CC3)cc2)c1)C1CCCC1	none (no result: PABP FP inh, EBV gp42 block, eIF4H FP inh, MEX-5 binding)
Cc1ccc(OCC(=O)Nc2nnc(S(=O)(=O)N3CCCCCC3)s2)cc1	eIF4H FP inh 66 (no result: EBV gp42 block)
Cc1ccc2[nH]c(=O)c(CN(Cc3ccc4c(c3)OCO4)Cc3nnnn3Cc3ccco3)cc2c1	none
CC1(C(=O)NS(=O)(=O)c2ccc(Br)cc2)CCN1C(=O)Cc1ccsc1 (stereo not drawn)	none (no result: PABP FP inh, EBV gp42 block, eIF4H FP inh, MEX-5 binding)
Cc1ccc(-c2csc(C(O)c3ccc(F)c(F)c3)n2)cc1C (stereo not drawn)	none (no result: PABP FP inh, EBV gp42 block, eIF4H FP inh, MEX-5 binding)
COc1cc(O)c2c(c1)OC(c1ccc(O)cc1)CC2=O (stereo not drawn)	none
C/C(=N\NC(=O)c1nnn(-c2nonc2N)c1-c1cccs1)c1cccc(O)c1	MEX-5 binding -63 (no result: EBV gp42 block)
